# Measured values from PubChem BioAssay AID1159580 (chemical genetic matrix, 2015).
# Screen size: about 5,500 compounds; about 2,000 (36%) were called active. Roughly 18% stayed inconclusive and do not appear here. The list shows a part of the results. A number with no mark means an inactive call. Rule as the data show it: active = normalized growth mostly below about 0.91 (no sharp cut-off); inconclusive = no clear call, values can overlap the other calls; inactive = mostly above about 0.92.
# Experiment: chemical genetic growth profiling, strain panel (AID 1159580);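 also: tested at 20 µM; growth read once vehicle control cultures reached saturation at 30 °C; 1 = growth at the plate median or of vehicle wells; lower values mean less growth of the strain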
# Settings: growth OD
smiles,measurement,setting,value
CCc1ccc2c(O)c3c(cc2c1C(=O)OC)C(=O)c1c(O)ccc(O)c1C3=O,normalized growth,"S. cerevisiae deletion strains, locus YJR066W, strain TOR1, active compounds read low",0.895
same,normalized growth,"S. cerevisiae deletion strains, locus YJR075W, strain HOC1, active compounds read low",0.981
same,normalized growth,"S. cerevisiae deletion strains, locus YKL068W, active compounds read low",0.99
same,normalized growth,"S. cerevisiae deletion strains, locus YKL085W, strain MDH1 (second series), active compounds read low",1.05
same,normalized growth,"S. cerevisiae deletion strains, locus YKL085W, strain MDH1, active compounds read low",1.05
same,normalized growth,"S. cerevisiae deletion strains, locus YKL160W, strain elf1, active compounds read low",0.996
same,normalized growth,"S. cerevisiae deletion strains, locus YKR001C, strain vps1, active compounds read low",0.99
same,normalized growth,"S. cerevisiae deletion strains, locus YKR026C, strain gcn3, active compounds read low",0.979
same,normalized growth,"S. cerevisiae deletion strains, locus YKR091W, strain srl3, active compounds read low",0.995
same,normalized growth,"S. cerevisiae deletion strains, locus YLL001W, strain dnm1, active compounds read low",0.973
same,normalized growth,"S. cerevisiae deletion strains, locus YLL026W, active compounds read low",0.983
same,normalized growth,"S. cerevisiae deletion strains, locus YLL041C, strain sdh2, active compounds read low",0.999
same,normalized growth,"S. cerevisiae deletion strains, locus YLR027C, strain aat2, active compounds read low",0.994
same,normalized growth,"S. cerevisiae deletion strains, locus YLR039C, strain RIC1, active compounds read low",0.961
same,normalized growth,"S. cerevisiae deletion strains, locus YLR058C, strain SHM2, active compounds read low",0.956
same,normalized growth,"S. cerevisiae deletion strains, locus YLR102C, strain apc9, active compounds read low",0.999
same,normalized growth,"S. cerevisiae deletion strains, locus YLR113W, strain HOG1, active compounds read low",0.988
same,normalized growth,"S. cerevisiae deletion strains, locus YLR221C, strain rsa3, active compounds read low",0.969
same,normalized growth,"S. cerevisiae deletion strains, locus YLR258W, strain gsy2, active compounds read low",0.989
same,normalized growth,"S. cerevisiae deletion strains, locus YLR262C, strain YPT6 (second series), active compounds read low",0.956
same,normalized growth,"S. cerevisiae deletion strains, locus YLR262C, strain YPT6, active compounds read low",0.95
same,normalized growth,"S. cerevisiae deletion strains, locus YLR268W, strain sec22, active compounds read low",0.98
same,normalized growth,"S. cerevisiae deletion strains, locus YLR320W, strain mms22, active compounds read low",0.98
same,normalized growth,"S. cerevisiae deletion strains, locus YLR330W, strain CHS5, active compounds read low",1
same,normalized growth,"S. cerevisiae deletion strains, locus YLR342W, strain FKS1 (second series), active compounds read low",0.977
same,normalized growth,"S. cerevisiae deletion strains, locus YLR342W, strain FKS1, active compounds read low",0.968
same,normalized growth,"S. cerevisiae deletion strains, locus YLR357W, strain rsc2, active compounds read low",0.878
same,normalized growth,"S. cerevisiae deletion strains, locus YLR370C, strain arc18, active compounds read low",0.949
same,normalized growth,"S. cerevisiae deletion strains, locus YLR371W, strain rom2, active compounds read low",0.995
same,normalized growth,"S. cerevisiae deletion strains, locus YLR384C, strain iki3, active compounds read low",1
same,normalized growth,"S. cerevisiae deletion strains, locus YLR418C, strain cdc73, active compounds read low",0.932
same,normalized growth,"S. cerevisiae deletion strains, locus YML016C, strain PPZ1, active compounds read low",0.983
same,normalized growth,"S. cerevisiae deletion strains, locus YML032C, strain rad52, active compounds read low",0.932
same,normalized growth,"S. cerevisiae deletion strains, locus YML120C, strain ndi1, active compounds read low",0.999
same,normalized growth,"S. cerevisiae deletion strains, locus YML124C, strain tub3, active compounds read low",0.998
same,normalized growth,"S. cerevisiae deletion strains, locus YMR058W, strain fet3, active compounds read low",0.762 (active)
same,normalized growth,"S. cerevisiae deletion strains, locus YMR078C, strain ctf18, active compounds read low",0.997
same,normalized growth,"S. cerevisiae deletion strains, locus YMR125W, strain sto1, active compounds read low",1.01
same,normalized growth,"S. cerevisiae deletion strains, locus YMR129W, active compounds read low",0.966
same,normalized growth,"S. cerevisiae deletion strains, locus YMR205C, strain PFK2, active compounds read low",0.984
same,normalized growth,"S. cerevisiae deletion strains, locus YMR223W, strain ubp8, active compounds read low",0.933
same,normalized growth,"S. cerevisiae deletion strains, locus YMR231W, strain pep5, active compounds read low",0.995
same,normalized growth,"S. cerevisiae deletion strains, locus YMR307W, strain GAS1, active compounds read low",0.998
same,normalized growth,"S. cerevisiae deletion strains, locus YNL067W, strain RPL9B, active compounds read low",0.973
same,normalized growth,"S. cerevisiae deletion strains, locus YNL071W, strain lat1, active compounds read low",1
same,normalized growth,"S. cerevisiae deletion strains, locus YNL153C, strain GIM3, active compounds read low",0.954
same,normalized growth,"S. cerevisiae deletion strains, locus YNL183C, strain NPR1, active compounds read low",0.908
same,normalized growth,"S. cerevisiae deletion strains, locus YNL209W, strain ssb2, active compounds read low",0.981
same,normalized growth,"S. cerevisiae deletion strains, locus YNL233W, strain BNI4, active compounds read low",0.98
same,normalized growth,"S. cerevisiae deletion strains, locus YNL248C, strain rpa49, active compounds read low",0.961
same,normalized growth,"S. cerevisiae deletion strains, locus YNL250W, strain rad50, active compounds read low",0.972
same,normalized growth,"S. cerevisiae deletion strains, locus YNL271C, strain bni1, active compounds read low",0.965
same,normalized growth,"S. cerevisiae deletion strains, locus YNL298W, strain CLA4, active compounds read low",0.985
same,normalized growth,"S. cerevisiae deletion strains, locus YNL307C, strain MCK1, active compounds read low",1
same,normalized growth,"S. cerevisiae deletion strains, locus YNL322C, strain KRE1 (second series), active compounds read low",0.979
same,normalized growth,"S. cerevisiae deletion strains, locus YNR049C, strain mso1, active compounds read low",0.967
same,normalized growth,"S. cerevisiae deletion strains, locus YNR052C, strain pop2, active compounds read low",0.984
same,normalized growth,"S. cerevisiae deletion strains, locus YOL006C, strain TOP1, active compounds read low",1.07
same,normalized growth,"S. cerevisiae deletion strains, locus YOL012C, strain htz1",0.673
same,normalized growth,"S. cerevisiae deletion strains, locus YOL147C, strain pex11, active compounds read low",1.01
same,normalized growth,"S. cerevisiae deletion strains, locus YOR001W, strain rrp6, active compounds read low",0.973
same,normalized growth,"S. cerevisiae deletion strains, locus YOR061W, strain CKA2, active compounds read low",0.957
same,normalized growth,"S. cerevisiae deletion strains, locus YOR069W, strain VPS5, active compounds read low",0.999
same,normalized growth,"S. cerevisiae deletion strains, locus YOR070C, strain gyp1, active compounds read low",0.988
same,normalized growth,"S. cerevisiae deletion strains, locus YOR080W, strain dia2, active compounds read low",0.991
same,normalized growth,"S. cerevisiae deletion strains, locus YOR083W, strain WHI5, active compounds read low",0.98
same,normalized growth,"S. cerevisiae deletion strains, locus YOR106W, strain vam3, active compounds read low",0.964
same,normalized growth,"S. cerevisiae deletion strains, locus YOR136W, strain idh2, active compounds read low",1.01
same,normalized growth,"S. cerevisiae deletion strains, locus YOR144C, strain elg1, active compounds read low",0.993
same,normalized growth,"S. cerevisiae deletion strains, locus YOR184W, strain ser1, active compounds read low",0.965
same,normalized growth,"S. cerevisiae deletion strains, locus YOR231W, strain MKK1, active compounds read low",0.965
same,normalized growth,"S. cerevisiae deletion strains, locus YOR265W, strain rbl2, active compounds read low",0.987
same,normalized growth,"S. cerevisiae deletion strains, locus YOR270C, strain vph1, active compounds read low",0.827
same,normalized growth,"S. cerevisiae deletion strains, locus YOR290C, strain snf2, active compounds read low",0.929
same,normalized growth,"S. cerevisiae deletion strains, locus YOR316C, strain cot1, active compounds read low",0.992
same,normalized growth,"S. cerevisiae deletion strains, locus YPL051W, strain arl3, active compounds read low",0.953
same,normalized growth,"S. cerevisiae deletion strains, locus YPL078C, strain atp4, active compounds read low",0.977
same,normalized growth,"S. cerevisiae deletion strains, locus YPL106C, strain sse1, active compounds read low",0.974
same,normalized growth,"S. cerevisiae deletion strains, locus YPL240C, strain hsp82, active compounds read low",0.983
same,normalized growth,"S. cerevisiae deletion strains, locus YPL241C, strain CIN2, active compounds read low",0.99
same,normalized growth,"S. cerevisiae deletion strains, locus YPL256C, strain CLN2, active compounds read low",1.03
same,normalized growth,"S. cerevisiae deletion strains, locus YPR119W, strain clb2, active compounds read low",1
same,normalized growth,"S. cerevisiae deletion strains, locus YPR141C, strain kar3, active compounds read low",0.979
same,normalized growth,"S. cerevisiae deletion strains, locus YPR163C, strain tif3, active compounds read low",1.01
same,normalized growth,"S. cerevisiae deletion strains, locus YPR167C, strain met16, active compounds read low",0.965
same,normalized growth,"S. cerevisiae deletion strains, strain wtn01, active compounds read low",1
same,normalized growth,"S. cerevisiae strains, strain wild type, active compounds read low",0.971
